According to PubChem BioAssay AID2288 (National Center for Advancing Translational Sciences (NCATS), 2010):
Screen size: about 340,000 compounds; fewer than 10 were called active. Roughly 2% stayed inconclusive and do not appear here. The call rests on the fitted dose curve; in most records, active means well fitted curve in the direction sought with a large enough effect; inconclusive means small, poorly fitted or top-dose-only effect, or another doubt; inactive means no such curve, though single readings can be large or run the other way. A selection follows.

Test: qHTS Assay for Modulators of miRNAs and/orActivators of miR-21;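 further: miR-21 action dims this reporter so a rising signal means less miR-21 action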
Details: HeLa miR-21 FLuc reporter, luciferase, 48 h; series mostly up to 38.3 µM
From the text: MLSCN Grant: 1 R21 NS059478-01 Assay Provider: Qihong Huang, The Wistar Institute NCGC Assay Overview: MicroRNAs (miRNAs) are endogenously encoded small (~20-25 nucleotides), nonprotein-coding RNAs that are involved in post-transcriptional repression of target messenger RNAs (mRNAs) (Le and Hannon, 2004). Estimated to be involved in the regulation of 30% of all protein-coding mRNAs (Filipowicz et al., 2008), miRNAs play a significant role in many biological processes including cellular differentiation and tissue development (Ghildiyal and Zamore, 2009).
NCGC Assay Protocol Summary: Reagents: HeLa cells stably expressing firefly luciferase (FLuc) under the control of a CMV promoter (upstream) and a miR-21 binding sequence directly downstream of the gene. These cells endogenously express miR-21. Control compounds used were compound C3 (provided by collaborator), N6-phenyladenosine (MP Biomedicals, 0215379625), and DMSO. Assay Summary: 6uL of HeLa miR-21-FLuc cells in assay buffer (DMEM, Invitrogen #21063-029; 10% FBS, HyClone #SH30071.03) were dispensed at 2000cells/well (3.3 x 10^5 cells/mL) into Greiner solid-white TC-treated 1536-well plates using a Multidrop Combi (Thermo Fisher Scientific). Plates were incubated for one hour at 37 degree Celsius, 95% humidity, 5% CO2. These assay plates were then treated with 23nL of compound or DMSO using a Kalypsys pin tool, which allows for delivery of a 24-point titration of each compound to the assay plate, with a final compound concentration ranging from approximately 40uM to 5pM. Assay plates were then incubated for 48 hours. After incubation, plates were allowed to come to RT for one hour prior to delivery of 3uL of 3X luciferase detection reagent. After a 15 minute incubation to allow for cell lysis, luciferase activity was measured using a ViewLux CCD imager (PerkinElmer), with an average exposure time of 2-12 seconds. Keywords: NIH Roadmap, MLPCN, MLSMR, qHTS, miR-21, microRNA, firefly luciferase, FLuc.

outcome, inactive:
COc1ccc(-c2[nH]c3c(c2-c2c(-n4cccc4)n(C)c(=O)n(C)c2=O)c(=O)n(C)c(=O)n3C)cc1
O=c1c2cccnc2n(Cc2cccc(F)c2)c(=O)n1Cc1ccccc1Cl
Cc1ccc(-c2nc(Cn3c(=O)cc(-c4ccccc4)c4c(C)nn(C)c43)c(C)o2)cc1
COC(=O)c1c(NC(=O)C(C)Oc2ccc(Cl)c(C)c2)sc(C)c1C (centres undefined)
Cc1cccc(Cn2c(SCc3ccc(C(=O)N4CCC(C)CC4)cc3)nc3ccncc32)c1
CCc1cnc2c(c1SCC(=O)c1ccccc1)c(=O)n(C)c(=O)n2C
CC(C)c1ccc(NC(=O)c2ccc(Cn3nc(N4CCN(c5ccccc5)CC4)ccc3=O)o2)cc1
Cc1ccc(-c2nnc3c4ccccc4c(C)nn23)cc1NC(=O)c1cccc(Br)c1
CC(=O)c1ccc(NC(c2ccc(F)cc2)c2nnc(-c3ccccc3)o2)cc1 (centres undefined)
CCN(C(=O)Cn1cnc2sc(C)c(S(=O)(=O)N3CCN(c4ncccn4)CC3)c2c1=O)c1ccccc1F
Cc1cccc(N2CCN(C3=C(c4ccccc4)C(=O)c4ccccc43)CC2)c1C
COc1cccc(NC(=O)c2csnn2)c1
N#C/C(=C\c1cccc(F)c1)c1nc(-c2cc3c(ccc4ccccc43)oc2=O)cs1
CC(=O)c1ccc(NC(=O)C2CCN(S(=O)(=O)c3c(C)noc3/C=C/c3ccc(C)cc3)CC2)cc1
CCOc1ccccc1C(=O)NC1(C(F)(F)F)C(=O)Nc2c1c(=O)[nH]c(=O)n2-c1ccc(F)cc1 (centres undefined)
O=C1CN(C(=O)Nc2ccccc2C(F)(F)F)C(c2ccccc2)c2c(sc3c2CCCC3)N1 (centres undefined)
O=C1OC(C(=O)Nc2cccc(Br)c2)Cc2ccccc21 (centres undefined)
O=C(CCOc1ccccc1)N(Cc1cccnc1)c1nc2ccc(Cl)cc2s1
CC(C)(C)NC(=O)CSc1nc(-c2ccc(F)cc2)cc(C(F)(F)F)n1
O=C(CSc1nc2nccnc2c(=O)n1CCc1c[nH]c2ccccc12)Nc1ccccc1F
Cn1c(SCC(=O)N2CCCc3ccccc32)ncc(C(=O)Nc2ccc(F)cc2)c1=O
Cc1ccc(Cl)cc1N(C)C(=O)Cn1nc(Cc2cccnc2)c2ccccc2c1=O
COc1ccc(SCc2cc(=O)c3ccc(C)c(C)c3[nH]2)cc1
Cc1cccc(OCCSc2nc3ccccc3n2CC(=O)N2CCCCC2)c1C
COc1ccc(NC(=O)C(c2ccccc2)N2Cc3ccccc3C2=O)cc1 (centres undefined)
CCCN1CN=C(NS(=O)(=O)c2ccc(NC(C)=O)cc2)NC1
COc1ccc(-c2nn3c(=O)cc(CN4CCN(C(=O)c5ccc(OC)c(OC)c5)CC4)nc3s2)cc1
CCOC(=O)c1c(C)[nH]c(C)c1S(=O)(=O)N(C)CC(=O)N1CCN(c2ccccc2)CC1
COc1ccc2c(c1)c(=O)c(C(=O)c1ccccc1)cn2CC(=O)Nc1ccc2c(c1)OCCO2
Cc1ccc(CNS(=O)(=O)c2ccc(C(=O)N(C)C)s2)cc1
COc1ccc(-c2c3c(=O)n(C)c(=O)n(C)c3c3c(C)nc4ccccc4n23)cc1
Cc1ccc(CN(C(=O)COc2ccc(Cl)cc2C)C2CCS(=O)(=O)C2)o1 (centres undefined)
Cc1ccc(NC(=O)c2ccc3[nH]c(C)cc(=O)c3c2)c(C)c1
Cc1ccccc1CCNC(=O)C1CCN(c2nc3ccccc3nc2C(F)(F)F)CC1
COC(=O)c1ccc(NC(=O)CCc2c(C)nn(-c3ccc(N4CCCC4)nn3)c2C)cc1
Cc1cc(C)cc(NC(=O)c2cnc3sc(N4CCCC4)nn3c2=O)c1
O=C(Cn1cnc2c(oc3ccccc32)c1=O)Nc1ccc(OC(F)(F)F)cc1
COc1ccccc1C(=O)OCc1cc(=O)n2nc(-c3cccs3)sc2n1
Cc1ccc(-c2nnc(SCc3ccccc3C)o2)cc1
CCN(CC)C(=O)CSc1nc2ccsc2c(=O)n1Cc1ccccc1Cl
COc1ccc(CCNCc2c(C(=O)O)c(C)n(Cc3cccc(C)c3)c2C)cc1OC
COc1ccc(-n2c(=O)c3c(c4cc(OC)ccc4n3C)n(Cc3cccc(C)c3)c2=O)cc1
COc1ccc(OC)c(CCNC(=O)CCCn2c(=O)c3cccn3c3cccnc32)c1
Cc1nn2c(=O)cc(COC(=O)c3cccc(NC(=O)COc4ccccc4Cl)c3)nc2s1
